From PubChem BioAssay (NCI)
This is part of a sample that, as a whole, favours compounds with a hit. Of some 83,000 tested, about 20% had one in any assay.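 Negative percent growth values reflect cell death: -40 means 40% of the cells present at the start died, and -100 means all died.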 The source made the active and inactive calls. Rule for the calls: active = growth percent below 10; inactive = the rest.

Tests used:
Assay in all cases: NCI-60 one-dose screen, 48 h (100 = growth as untreated, 0 = no growth, -100 = all killed)
Settings in all cases: 10 µM unless noted
HT29 colon = system: HT29 colon
SNB-75 CNS = system: SNB-75 CNS
SNB-19 CNS = system: SNB-19 CNS
U251 CNS = system: U251 CNS
PC-3 prostate = system: PC-3 prostate
SK-MEL-5 melanoma = system: SK-MEL-5 melanoma
UACC-62 melanoma = system: UACC-62 melanoma
LOX IMVI melanoma = system: LOX IMVI melanoma
SK-MEL-28 melanoma = system: SK-MEL-28 melanoma
SK-MEL-2 melanoma = system: SK-MEL-2 melanoma
EKVX NSCLC = system: EKVX NSCLC
SN12C renal = system: SN12C renal
UO-31 renal = system: UO-31 renal
TK-10 renal = system: TK-10 renal
ACHN renal = system: ACHN renal
CAKI-1 renal = system: CAKI-1 renal
A498 renal = system: A498 renal
CCRF-CEM leukemia = system: CCRF-CEM leukemia
MOLT-4 leukemia = system: MOLT-4 leukemia

Measured: growth

COc1ccc2c(c1)C(C)Cc1c(ncnc1-n1cnc3ccccc31)N2C (stereo not given)
active: HT29 colon -17.8% | A498 renal -0.234% | CCRF-CEM leukemia 9.22%
inactive: SNB-75 CNS 37.5% | SNB-19 CNS 33.4% | U251 CNS 21.4% | PC-3 prostate 17.5% | SK-MEL-5 melanoma 11.2% | UACC-62 melanoma 39% | LOX IMVI melanoma 26.6% | SK-MEL-28 melanoma 59.5% | SK-MEL-2 melanoma 44% | EKVX NSCLC 40.4% | SN12C renal 24.5% | UO-31 renal 46.9% | TK-10 renal 63.7% | ACHN renal 50.1% | CAKI-1 renal 27.6% | MOLT-4 leukemia 17.8%

CC1(C)CC[C@]2(C(N)=O)CC[C@]3(C)C(=CC[C@@H]4[C@@]5(C)C/C(=C/c6ccncc6)C(=O)C(C)(C)[C@@H]5CC[C@]43C)[C@@H]2C1
active: HT29 colon -65.4% [100 µM] | SNB-75 CNS -86.4% [100 µM] | SNB-19 CNS -83.8% [100 µM] | U251 CNS -81.1% [100 µM] | PC-3 prostate -33.5% [100 µM] | SK-MEL-5 melanoma -71.1% [100 µM] | LOX IMVI melanoma -51.4% [100 µM] | SK-MEL-28 melanoma -64.7% [100 µM] | SK-MEL-2 melanoma -86% [100 µM] | EKVX NSCLC -52.8% [100 µM] | SN12C renal -78.1% [100 µM] | UO-31 renal -98.1% [100 µM] | TK-10 renal -89.5% [100 µM] | ACHN renal -82.5% [100 µM] | CAKI-1 renal -58.3% [100 µM] | A498 renal -80.4% [100 µM] | CCRF-CEM leukemia -10% [100 µM] | MOLT-4 leukemia -13.6% [100 µM]

O=C1/C(=C/c2ccc(OCc3ccccc3)cc2)Oc2cc(OCCN3CCCCC3)ccc21
inactive: HT29 colon 33.2% | SNB-75 CNS 83% | SNB-19 CNS 94.3% | U251 CNS 69.8% | PC-3 prostate 74.9% | SK-MEL-5 melanoma 61.6% | UACC-62 melanoma 61% | LOX IMVI melanoma 52.3% | SK-MEL-28 melanoma 78.4% | SK-MEL-2 melanoma 112% | EKVX NSCLC 80.5% | SN12C renal 82.4% | UO-31 renal 70.6% | TK-10 renal 104% | ACHN renal 89.6% | CAKI-1 renal 70.5% | A498 renal 60.9% | CCRF-CEM leukemia 73% | MOLT-4 leukemia 76.1%

Cc1ccc(-c2cn(C/C=C3\C=CN(S(=O)(=O)c4ccccc4)CC3)nn2)cc1
inactive: HT29 colon 124% | SNB-75 CNS 82.1% | SNB-19 CNS 93% | U251 CNS 108% | PC-3 prostate 97.1% | SK-MEL-5 melanoma 97% | UACC-62 melanoma 64% | LOX IMVI melanoma 97.8% | SK-MEL-28 melanoma 101% | SK-MEL-2 melanoma 101% | EKVX NSCLC 101% | SN12C renal 91.9% | UO-31 renal 72.6% | TK-10 renal 115% | ACHN renal 95.8% | CAKI-1 renal 76.5% | A498 renal 94.3% | MOLT-4 leukemia 106%
active: CCRF-CEM leukemia 3.1%

Cc1nc(Cl)c2c(n1)N(C)c1ccc(Cl)cc1C(C)C2 (stereo not given)
inactive: HT29 colon 83.8% | SNB-75 CNS 66.1% | SNB-19 CNS 90.5% | U251 CNS 90.1% | PC-3 prostate 73.5% | SK-MEL-5 melanoma 82.5% | UACC-62 melanoma 65% | LOX IMVI melanoma 92.3% | SK-MEL-28 melanoma 105% | SK-MEL-2 melanoma 96.1% | EKVX NSCLC 75% | SN12C renal 86.6% | UO-31 renal 70.9% | TK-10 renal 92.9% | ACHN renal 91.7% | CAKI-1 renal 78.8% | A498 renal 81.5% | CCRF-CEM leukemia 90.3% | MOLT-4 leukemia 80.6%

C[n+]1cccc(NC(=O)c2ccc3ccc4ccc(C(=O)Nc5ccc[n+](C)c5)nc4c3n2)c1
active: SK-MEL-5 melanoma 1.98% | UACC-62 melanoma -54.4% | SN12C renal -14.8%
inactive: HT29 colon 34.2% | SNB-75 CNS 12.8% | SNB-19 CNS 14.3% | U251 CNS 13% | PC-3 prostate 55.3% | LOX IMVI melanoma 64.5% | SK-MEL-28 melanoma 31.2% | SK-MEL-2 melanoma 56.9% | EKVX NSCLC 68.1% | UO-31 renal 65.4% | TK-10 renal 94.2% | ACHN renal 41.8% | CAKI-1 renal 52.3% | A498 renal 95.3% | CCRF-CEM leukemia 71.1% | MOLT-4 leukemia 71.5%

CNC(=O)c1cc(Oc2ccc3nc(NC(=O)c4ccc5ncccc5c4)sc3c2)ccn1
inactive: HT29 colon 69.9% | SNB-75 CNS 86.5% | SNB-19 CNS 95.1% | U251 CNS 93.6% | PC-3 prostate 93.2% | SK-MEL-5 melanoma 86.4% | UACC-62 melanoma 94.9% | LOX IMVI melanoma 99.6% | SK-MEL-28 melanoma 101% | SK-MEL-2 melanoma 86.2% | EKVX NSCLC 87.5% | SN12C renal 92.6% | UO-31 renal 77% | TK-10 renal 90.5% | ACHN renal 102% | CAKI-1 renal 89.9% | A498 renal 88.3% | CCRF-CEM leukemia 91% | MOLT-4 leukemia 94.2%

O=C(N/N=C\c1cc(Cl)ccc1O)N/N=C/c1cc(Cl)ccc1O
inactive: HT29 colon 93.9% | SNB-75 CNS 39.8% | SNB-19 CNS 58.2% | U251 CNS 49.9% | PC-3 prostate 40% | SK-MEL-5 melanoma 52.1% | UACC-62 melanoma 54.7% | LOX IMVI melanoma 42.6% | SK-MEL-2 melanoma 70.6% | EKVX NSCLC 69.4% | SN12C renal 66.8% | UO-31 renal 17.3% | TK-10 renal 55.4% | ACHN renal 27.5% | CAKI-1 renal 60.2% | A498 renal 80.3% | CCRF-CEM leukemia 27.4% | MOLT-4 leukemia 43.2%

O=S(=O)(c1ccc(N/N=C\c2ccccc2Cl)cc1)c1ccc(N/N=C/c2ccccc2Cl)cc1
inactive: HT29 colon 79.2% | U251 CNS 90.1% | PC-3 prostate 54.7% | SK-MEL-5 melanoma 97.1% | UACC-62 melanoma 73.2% | LOX IMVI melanoma 95.1% | SK-MEL-28 melanoma 94.2% | SK-MEL-2 melanoma 89.1% | EKVX NSCLC 84.5% | SN12C renal 87.2% | UO-31 renal 63.7% | TK-10 renal 110% | ACHN renal 82.7% | CAKI-1 renal 62.2% | A498 renal 94.2% | CCRF-CEM leukemia 75.9% | MOLT-4 leukemia 65.1%

CCOC(=O)c1sc2nc(-c3cc(OC)c(OC)c(OC)c3)nc(N3CCOCC3)c2c1C
inactive: HT29 colon 40.6% | SNB-75 CNS 56.2% | SNB-19 CNS 53.2% | U251 CNS 36.2% | PC-3 prostate 14.2% | UACC-62 melanoma 15.7% | LOX IMVI melanoma 45.1% | SK-MEL-28 melanoma 42.2% | SK-MEL-2 melanoma 28.1% | EKVX NSCLC 39.5% | SN12C renal 36% | UO-31 renal 22.4% | TK-10 renal 48.3% | ACHN renal 33.6% | CAKI-1 renal 31.6% | CCRF-CEM leukemia 17.1% | MOLT-4 leukemia 17.1%
active: SK-MEL-5 melanoma 2.9% | A498 renal -0.941%

C#CCNC(=O)CC[C@@H](C)[C@H]1CC[C@H]2[C@@H]3CC[C@@H]4CC(=O)CC[C@]4(C)[C@H]3CC[C@]12C
active: HT29 colon -25% [100 µM] | SNB-75 CNS -58.3% [100 µM] | U251 CNS -43.4% [100 µM] | PC-3 prostate -14.6% [100 µM] | SK-MEL-5 melanoma -86.5% [100 µM] | UACC-62 melanoma -74% [100 µM] | LOX IMVI melanoma -71.6% [100 µM] | SK-MEL-28 melanoma -84.4% [100 µM] | SK-MEL-2 melanoma -57.1% [100 µM] | EKVX NSCLC -31.8% [100 µM] | SN12C renal -72% [100 µM] | UO-31 renal -92.6% [100 µM] | TK-10 renal -16.8% [100 µM] | ACHN renal -86.2% [100 µM] | CAKI-1 renal -59.4% [100 µM] | A498 renal -23.9% [100 µM] | CCRF-CEM leukemia -34% [100 µM] | MOLT-4 leukemia -18.4% [100 µM]
inactive: SNB-19 CNS 14.8% [100 µM]

COc1ccc(/C=C(/C2=NCCN2)n2ccc3ccccc32)cc1
inactive: HT29 colon 89% | SNB-75 CNS 65% | SNB-19 CNS 91.6% | U251 CNS 89% | PC-3 prostate 73.4% | SK-MEL-5 melanoma 94.7% | UACC-62 melanoma 86.8% | LOX IMVI melanoma 84.7% | SK-MEL-2 melanoma 99.5% | EKVX NSCLC 88.5% | SN12C renal 88.9% | UO-31 renal 52.9% | TK-10 renal 85.8% | CAKI-1 renal 69.7% | A498 renal 89% | CCRF-CEM leukemia 86.2% | MOLT-4 leukemia 93.2%

COc1ccc2[nH]c(C(=O)N3CCN(C(=O)OCc4ccc5c(Br)cc(Br)c(O)c5n4)CC3)cc2c1
active: HT29 colon -68.5% | SNB-75 CNS -98.5% | SNB-19 CNS -93.1% | U251 CNS -95.7% | PC-3 prostate -87.9% | SK-MEL-5 melanoma -99% | UACC-62 melanoma -95.5% | LOX IMVI melanoma -91.2% | SK-MEL-2 melanoma -89.5% | EKVX NSCLC -76% | SN12C renal -86.8% | UO-31 renal -100% | TK-10 renal -99.5% | ACHN renal -100% | CAKI-1 renal -96% | A498 renal -97% | CCRF-CEM leukemia -11.8% | MOLT-4 leukemia -22.3%
